Most compounds without a hit are left out; they make up all but 1.5% or so of the library.
PI5P4Ka inh: blocks human PI5P4K alpha kinase activity; P48426; PI5P4Kalpha enzyme, ADP-Glo luminescence, 60 min; stronger effect = lower value; max response, %; 330,000 tested, 1.2% active; active = max response of -50% or lower; inconclusive = between -30% and -50%; inactive = -30% or higher; note: value at the top dose of about 77 µM
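qHTS, 1536-well: enzyme/substrate mix, compound by pin tool, 5 microM ATP final; RT 60 min; ADP-Glo reagents 1 (45 min) then 2 (30 min); luminescence.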
RECQ1 helicase: blocks DNA unwinding by human RECQ1; P46063; RECQ1 DNA unwinding, red fluorescence kinetic read; Potency, µM (series often up to 57.3 µM), inactives show at the highest dose activity, negative = inhibition, usual class: inhibitors; 240,000 tested, 0.54% active;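 note: potency is the fitted concentration of half-maximal effect; plate controls were vehicle for no effect and no enzyme for full effect; nearly all actives have a fitted effect of over 30% in size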
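RECQ1T1 50 nM; forked duplex (20 bp + 30-nt ss tails) 200 nM, ATP 2 mM final; pH 8.0, 2 mM MgCl2, 2.5 ug/ml poly(dI-dC); 15 min compound preincubation; discontinuous kinetic read over 2 h at RT.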
WRN helicase inh: blocks human WRN helicase. Q14191. WRN helicase unwinding, fluorescent forked duplex, kinetic. Potency, µM (titrated, usually from 114 µM), without a hit: top-dose activity change, negative = inhibition, hits mostly inhibitors. 360,000 tested, 0.46% active; note: potency is the fitted concentration of half-maximal effect; nearly all actives have a fitted effect of over 55% in size
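Kinetic red-fluorescence monitoring (525/598 nm) tracks WRN helicase activity after 100 nM fluorophore-quencher forked duplex and 2 mM ATP are added to 20 nM enzyme pretreated 15 min at room temperature with compound.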
APE1 inh: inhibitors of human APE1 endonuclease | recombinant APE1, TAMRA/BHQ-2 abasic DNA cleavage fluorescence | Potency, µM (top dose mostly 65.8 µM), without a hit: top-dose activity change, negative = inhibition, actives largely listed as inhibitors | P27695 | 350,000 tested, 0.35% active;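 note: potency is the fitted concentration of half-maximal effect; plate controls were vehicle for no effect and reference inhibitor for full effect; nearly all actives have a fitted effect of over 55% in size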
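0.75 nM APE1 + cpd, 15 min RT; start w/ 50 nM TAMRA/BHQ-2 THF-abasic dsDNA; kinetic fluor 525/598 nm ×3 reads @60 s; Δ(read3−read1); normalized to DMSO and NSC13755 control wells.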
FEN1 inh: blocks human flap endonuclease 1 | P39748 | Recombinant FEN1 flap cleavage, fluorescence, 15 min | Potency, µM (series often up to 114 µM), inactives show at the top dose activity change, negative = inhibition, actives largely listed as inhibitors | 390,000 tested, 0.35% active | AID 588795; note: potency is the fitted concentration of half-maximal effect; nearly all actives have a fitted effect of over 65% in size
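Compounds are tested as a concentration series against 10 nM FEN1; after a 15 min room-temperature preincubation, 50 nM substrate starts cleavage, with plate reads at 0 and 15 min. Normalized responses are fitted by a Hill equation.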
BLM inh: inhibitors of human Bloom syndrome helicase BLM; recombinant BLM DNA unwinding, fluorescence dequenching; Potency, µM (series often up to 56.1 µM), for inactives: top-dose activity change, negative = inhibition, most hits filed as inhibitors; 350,000 tested, 0.2% active; AID 2528;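 note: potency is the fitted concentration of half-maximal effect; plate controls were vehicle for no effect and no enzyme for full effect; nearly all actives have a fitted effect of over 35% in size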
* = called active by the depositor; i = inactive; ? = inconclusive; · = no result shown; [ ] = remark or other dose. Unless noted, calls come from the whole dose curve; as a rule, active = well fitted curve in the direction sought with a large enough effect; inconclusive = small, poorly fitted or top-dose-only effect, or another doubt; inactive = no such curve, though single readings can be large; an effect the other way counts as inactive or inconclusive. Unless noted, % is set by controls: 0 for no effect and ±100 for the full control effect.

SMILES	PI5P4Ka inh	RECQ1 helicase	WRN helicase inh	APE1 inh	FEN1 inh	BLM inh
COc1ccc(OC)c2sc(N(CCCN(C)C)C(=O)c3ccc(S(=O)(=O)N4CCc5ccccc5C4)cc3)nc12	·	·	·	30µM*	·	·
Cc1ccc(S(=O)(=O)NC(=O)NC2CCCC2)cc1	·	·	·	·	·	2%
COc1ccc(Cl)cc1-c1ccc(C(=O)O)o1	·	-7%[126 µM]	·	-9%[120 µM]	·	1%[120 µM]
O=c1c(O)c(-c2cc(O)c(O)c(O)c2)oc2cc(O)ccc12	·	4.5µM*	·	0.28µM*	·	-27%
Cn1cccc1/C=C1\SC(=Nc2cccc(O)c2)NC1=O	-55*	i	-4%[11.6 µM]	6%	-8%	-17%
O=C1CCCC2=C1C(c1ccc(O)c(O)c1)Nc1ccc3ccccc3c12 (configuration not stated)	?	·	-20%	·	-8%	·
CSc1ccc(CCNC(=O)CSc2ccsc2[N+](=O)[O-])cc1	-51*	-1%	-32%	1%	-1%	-9%
CCCCc1nc2c(c3c1C[C@H](C)OC3)CN(C(=O)Nc1ccc(OC)cc1)CC2	·	i[11.5 µM]	·	16%[12.4 µM]	·	0%[12.4 µM]
C=CCn1c(SCC(=O)Nc2ccc(N(C)C)cc2)nnc1-c1cccc(C)c1	-15	i	-28%	-3%	-7%	-6%
C=CCNC(=O)c1cc(-c2cccs2)on1	·	·	·	9%	·	·
Cn1c2c(c(=O)n(C)c1=O)C(c1cccc(O)c1)CC(=O)N2 (configuration not stated)	·	·	·	·	-2%	3%
CCOC(=O)CN1C(=O)N[C@H](c2ccc(Br)cc2)C(C(C)=O)=C1C	-15	-5%	-9%	32µM*	1%	-6%
COC(=O)c1ccc(-c2ccc(/C=N/NC(=O)Cc3nnc(N)s3)o2)cc1	-56*	i	-7%[11.6 µM]	-12%	-12%	-8%
Cc1ccc(C)c2c1NC(C(=O)O)C1CC=CC21 (configuration not stated)	·	·	·	·	18µM*	·
CCOC(=O)c1c(C)[nH]c(CCC(=O)NC(C)c2ccccc2)c1C (configuration not stated)	·	·	·	·	10%	-1%
CN1C2CCC1/C(=C\c1ccc(F)cc1)C(=O)/C2=C/c1ccc(F)cc1	-3	-1%	1%	-2%	-5%	-4%
Cc1oc(-c2ccc(Cl)cc2)cc1-c1nn2c(-c3ccco3)nnc2s1	·	32µM*	·	?	·	-22%
Cc1ccc(N2CC(NC(=O)c3cccs3)CC2=O)cc1C (configuration not stated)	·	·	·	·	0%	-2%
Cc1ccc(C)c(NC(=O)Cn2c(=O)n(Cc3nc(C)no3)c(=O)c3cc4c(cc32)OCO4)c1	·	·	·	·	-4%	-1%
COc1cc(/C=C2\C(=N)N3N=C(S(C)(=O)=O)SC3=NC2=O)ccc1OS(=O)(=O)c1ccc(C)cc1	-80*	·	-24%[11.6 µM]	-32%	-15%	-13%
COc1ccc(C(=O)COC(=O)c2cnc(C)cn2)c(OC)c1	-56*	·	-8%	29%	0%	·

Screens (PubChem BioAssay)
